The text below walks through data of PubChem BioAssay (NCI).

This is part of a sample that, as a whole, favours compounds with a hit. Of some 83,000 tested, about 20% had one in any assay.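 The test compound was applied at a single concentration to cells in 96-well plates for 48 hours, and percent growth was recorded.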 Unmarked numbers belong to inactive results. The source made the active and inactive calls. The calls were made as follows: active = growth percent below 10; inactive = the rest.

The first assay concerns SF-268 CNS. The assay is described as follows: NCI-60 one-dose screen, 48 h (100 = growth as untreated, 0 = no growth, -100 = all killed). To be noted: 10 µM unless noted.
Consider `COc1ccc(/C=N/Nc2cc(=O)[nH]c3ccc(Cl)cc23)cc1`, for which the growth was 58.9%.

As for `CCCCCCN(CCCCCC)c1ccc(/C=C2/SC(=O)NC2=O)c(C)c1`, the growth is 89.5%.

For `CC(=O)Oc1ccccc1C(=O)N=C1[Se]CCCN1C(=O)c1ccccc1OC(C)=O`, the growth was -14.1% (active).

In the case of `CC(C)OC(=O)Nc1ccc(-c2nc(-c3cccc(OCCN4CCOCC4)c3)c(-c3ccnc(Br)c3)[nH]2)cc1`, the growth was 52.2%.

In the case of `Cc1cc2nc3ccc(N=Nc4ccc(N(C)C)cc4)cc3n(-c3ccccc3)c-2cc1=N`, the growth is -78.1% (active).

In the case of `CCCCn1c(-c2ccc(-c3nc(-c4ccc(Cl)cc4)no3)cc2)nc(-c2ccccc2)c1-c1ccccc1`, the growth was 95.5%.

Regarding `Oc1c(I)cc(I)cc1CNCCCN(Cc1ccccn1)Cc1ccccn1`, the growth was -27.3% (active).

For the compound `C/C(=N/NC(N)=S)c1sc(Nc2cccc(Cl)c2)nc1C`, the growth is 75.1%.

Consider `Cc1nn(-c2ccccc2)c2c1N=c1s/c(=C\c3ccc(C(F)(F)F)cc3)c(=O)n1CN2`, for which the growth is 101%.

On to `O=C(O)CCC(=O)Nc1nnc(-c2ccccc2)s1`, for which the growth is 96.4%.

With `Oc1ccc(Cl)cc1Cc1cc(Cl)cc(Cl)c1O`, the growth is 42.3%.

For `O=c1c2cccc(Cl)c2sc2c(NCCCNCCO)nc3ccccc3c12`, the growth was 42.1%.

Consider `COc1cc(C2CC(c3cccc(Br)c3)=NN2C(C)=O)cc(OC)c1OC` (stereo unspecified), for which the growth is 55.3%.

Take `COc1ccc(-c2nc(NN)c3c(C)nn(-c4ccc(F)cc4)c3n2)cc1`: the growth is 46.3%.

On to `CCOC(=O)NCCc1ccccc1`, for which the growth is 114%.

For `COc1ccccc1/C=C1\Oc2cc(OCCN3CCC(Cc4ccccc4)CC3)ccc2C1=O`, the growth is 84.4%.

Regarding `O=C(COc1ccc(/C=C2\Cc3ccc(Cl)cc3C2=O)cc1)Nc1nc2ccccc2s1`, the growth is 112%.

As for `CCc1cccc2c3c(sc12)C(c1ccc(F)cc1)C(C#N)=C(N)O3` (stereo unspecified), the growth was 54.5%.

Take `Cc1ccc(C(=O)N/N=C/c2cccc([N+](=O)[O-])c2)cn1`: the growth is 110%.

On to `CCOC(=O)C1=C(N)Oc2c(sc3c(C)cccc23)C1c1ccc(Cl)cc1` (stereo unspecified), for which the growth is 55.5%.

For `COc1ccc(-n2c(N)c(-c3nc4ccccc4[nH]3)cc(C#N)c2=O)cc1`, the growth was 95.8%.

For `Cc1cc2nc3cc(C)c(N)cc3[n+](-c3ccccc3)c2cc1N`, the growth was 24%.

Take `COc1c(N2CC3CCCN(C(C)=O)C3C2)c(F)cc2c(=O)c(C(=O)N[C@H]3C(O)[C@@H](O)C(CO)O[C@H]3O)cn(C3CC3)c12` (stereo partly specified): the growth is 92.3%.

In the case of `COc1ccc(C2CC(c3ccc(Nc4nc(Nc5ccc(F)cc5)nc(Nc5ccc(Cl)cc5)n4)cc3)=NN2C(C)=O)cc1` (stereo unspecified), the growth is 131%.

Turning to `O=c1[nH][n+](-c2ccc(Br)cc2)no1`, the growth was 32.8%.

For `O=C(CSc1nccc(Nc2ccc(S(=O)(=O)Nc3nccs3)cc2)n1)c1ccc(C(F)(F)F)cc1`, the growth was 110%.

As to `COc1cc(C2CC(c3ccc(N(C)C)cc3)=NN2C(C)=O)cc(OC)c1OC` (stereo unspecified), the growth is 35%.

Consider `COc1ccc2c(c1)c(-c1ccc(-c3cn(C)c4ccc(OC)cc34)o1)cn2C`, for which the growth is 71.8%.

On to `COc1ccc(CN2c3ccccc3CCc3ccccc32)cc1F`, for which the growth is 38.9%.

With `CC(=O)N1N=C(c2ccc(Nc3nc(Nc4ccc(F)cc4)nc(Nc4ccc(Cl)cc4)n3)cc2)CC1c1ccc(Cl)cc1` (stereo unspecified), the growth was 124%.

In the case of `COc1ccc(OC)c(/C=C/c2nnc(Nc3ccccc3)o2)c1`, the growth was 98.5%.

Take `COc1cc2cc(Oc3ccc(NC(=O)Nc4ccc(Cl)c(C(F)(F)F)c4)cc3)c(C)nc2cc1OCCN1CCOCC1`: the growth is 32.2%.

As for `CCOC(=O)C1=C(N)Oc2c(sc3c(C)cccc23)C1c1ccc(F)cc1` (stereo unspecified), the growth was 38.2%.

On to `NCCCNc1nc2ccccc2c2c(=O)c3cccc(F)c3sc12`, for which the growth is 45.9%.

As to `CCc1ccc(Oc2c(-c3ccc(OCc4ccc(Cl)cc4)cc3O)n[nH]c2C(F)(F)F)cc1`, the growth was 30%.

On to `COc1ccc2sc3c(NCCCNCCO)nc4ccccc4c3c(=O)c2c1`, for which the growth is 50.8%.

Take `COc1nc2ccccc2cc1-c1nc2c(cnn2-c2ccc(Br)cc2)c(=O)[nH]1`: the growth is 41.3%.

With `Cc1oc2nc[nH]c(=O)c2c1C(=O)/C=C/c1ccc(Br)cc1`, the growth was 5.39% (active).

Another assay deals with SF-295 CNS. The assay is described as above. To be noted: 10 µM unless noted.
`COc1ccc(/C=N/Nc2cc(=O)[nH]c3ccc(Cl)cc23)cc1`: the growth was 72.6%.

Regarding `CCCCCCN(CCCCCC)c1ccc(/C=C2/SC(=O)NC2=O)c(C)c1`, the growth was 65.6%.

In the case of `CC(=O)Oc1ccccc1C(=O)N=C1[Se]CCCN1C(=O)c1ccccc1OC(C)=O`, the growth is 17.5%.

With `CC(C)OC(=O)Nc1ccc(-c2nc(-c3cccc(OCCN4CCOCC4)c3)c(-c3ccnc(Br)c3)[nH]2)cc1`, the growth was -65.2% (active).

Turning to `Cc1cc2nc3ccc(N=Nc4ccc(N(C)C)cc4)cc3n(-c3ccccc3)c-2cc1=N`, the growth was -89.4% (active).

Regarding `CCCCn1c(-c2ccc(-c3nc(-c4ccc(Cl)cc4)no3)cc2)nc(-c2ccccc2)c1-c1ccccc1`, the growth is 79%.

Take `Oc1c(I)cc(I)cc1CNCCCN(Cc1ccccn1)Cc1ccccn1`: the growth is -83.6% (active).

As for `C/C(=N/NC(N)=S)c1sc(Nc2cccc(Cl)c2)nc1C`, the growth is 88.7%.

For the compound `Cc1nn(-c2ccccc2)c2c1N=c1s/c(=C\c3ccc(C(F)(F)F)cc3)c(=O)n1CN2`, the growth is 84%.

As for `O=C(O)CCC(=O)Nc1nnc(-c2ccccc2)s1`, the growth was 96.9%.

`Oc1ccc(Cl)cc1Cc1cc(Cl)cc(Cl)c1O`: the growth was -15.1% (active).

Take `O=c1c2cccc(Cl)c2sc2c(NCCCNCCO)nc3ccccc3c12`: the growth is 73.9%.

For `COc1cc(C2CC(c3cccc(Br)c3)=NN2C(C)=O)cc(OC)c1OC` (stereo unspecified), the growth is 0.219% (active).

For the compound `COc1ccc(-c2nc(NN)c3c(C)nn(-c4ccc(F)cc4)c3n2)cc1`, the growth is 27.8%.

Take `CCOC(=O)NCCc1ccccc1`: the growth is 98.3%.

In the case of `COc1ccccc1/C=C1\Oc2cc(OCCN3CCC(Cc4ccccc4)CC3)ccc2C1=O`, the growth was 96.6%.

As to `O=C(COc1ccc(/C=C2\Cc3ccc(Cl)cc3C2=O)cc1)Nc1nc2ccccc2s1`, the growth is 108%.

On to `CCc1cccc2c3c(sc12)C(c1ccc(F)cc1)C(C#N)=C(N)O3` (stereo unspecified), for which the growth was 8.12% (active).

On to `Cc1ccc(C(=O)N/N=C/c2cccc([N+](=O)[O-])c2)cn1`, for which the growth is 107%.

Take `CCOC(=O)C1=C(N)Oc2c(sc3c(C)cccc23)C1c1ccc(Cl)cc1` (stereo unspecified): the growth was 4.92% (active).

For the compound `COc1ccc(-n2c(N)c(-c3nc4ccccc4[nH]3)cc(C#N)c2=O)cc1`, the growth was 94.1%.

Consider `Cc1cc2nc3cc(C)c(N)cc3[n+](-c3ccccc3)c2cc1N`, for which the growth is 34.5%.

For the compound `COc1c(N2CC3CCCN(C(C)=O)C3C2)c(F)cc2c(=O)c(C(=O)N[C@H]3C(O)[C@@H](O)C(CO)O[C@H]3O)cn(C3CC3)c12` (stereo partly specified), the growth was 103%.

With `COc1ccc(C2CC(c3ccc(Nc4nc(Nc5ccc(F)cc5)nc(Nc5ccc(Cl)cc5)n4)cc3)=NN2C(C)=O)cc1` (stereo unspecified), the growth was 103%.

With `O=c1[nH][n+](-c2ccc(Br)cc2)no1`, the growth is 21.3%.

Regarding `O=C(CSc1nccc(Nc2ccc(S(=O)(=O)Nc3nccs3)cc2)n1)c1ccc(C(F)(F)F)cc1`, the growth was 96.7%.

Turning to `COc1cc(C2CC(c3ccc(N(C)C)cc3)=NN2C(C)=O)cc(OC)c1OC` (stereo unspecified), the growth is 12.1%.

On to `COc1ccc2c(c1)c(-c1ccc(-c3cn(C)c4ccc(OC)cc34)o1)cn2C`, for which the growth is 62.2%.

`COc1ccc(CN2c3ccccc3CCc3ccccc32)cc1F`: the growth was 11.7%.

Regarding `CC(=O)N1N=C(c2ccc(Nc3nc(Nc4ccc(F)cc4)nc(Nc4ccc(Cl)cc4)n3)cc2)CC1c1ccc(Cl)cc1` (stereo unspecified), the growth was 123%.

As to `COc1ccc(OC)c(/C=C/c2nnc(Nc3ccccc3)o2)c1`, the growth is 91.1%.

Consider `COc1cc2cc(Oc3ccc(NC(=O)Nc4ccc(Cl)c(C(F)(F)F)c4)cc3)c(C)nc2cc1OCCN1CCOCC1`, for which the growth was 0.751% (active).

For the compound `CCOC(=O)C1=C(N)Oc2c(sc3c(C)cccc23)C1c1ccc(F)cc1` (stereo unspecified), the growth was 0.881% (active).

With `NCCCNc1nc2ccccc2c2c(=O)c3cccc(F)c3sc12`, the growth is 72.8%.

For `CCc1ccc(Oc2c(-c3ccc(OCc4ccc(Cl)cc4)cc3O)n[nH]c2C(F)(F)F)cc1`, the growth was 88.1%.

Consider `COc1ccc2sc3c(NCCCNCCO)nc4ccccc4c3c(=O)c2c1`, for which the growth is 85.7%.

In the case of `COc1nc2ccccc2cc1-c1nc2c(cnn2-c2ccc(Br)cc2)c(=O)[nH]1`, the growth was 16.9%.

For `Cc1oc2nc[nH]c(=O)c2c1C(=O)/C=C/c1ccc(Br)cc1`, the growth is 14.2%.
